From PubChem BioAssay (EPA / NIEHS)
Inconclusive results are not listed. Active and inactive are the calls of the source. The calls were made as follows: active = hit-call score of the fitted dose curve at least 0.9, where 1 is the maximum; inconclusive = response in the unintended direction; inactive = score below 0.9.

Assays:
[1] = target: rat Serotonin Transporter (SERT), Slc6a4 (gene 25553) (UniProt P31652); experiment: NVS_TR_rSERT: NovaScreen (NVS) Transporter Assay for rat Serotonin Transporter (SERT) (AID 2283375)
Sequence of rat Serotonin Transporter (SERT), Slc6a4 (gene 25553) (P31652 whole entry, looked up): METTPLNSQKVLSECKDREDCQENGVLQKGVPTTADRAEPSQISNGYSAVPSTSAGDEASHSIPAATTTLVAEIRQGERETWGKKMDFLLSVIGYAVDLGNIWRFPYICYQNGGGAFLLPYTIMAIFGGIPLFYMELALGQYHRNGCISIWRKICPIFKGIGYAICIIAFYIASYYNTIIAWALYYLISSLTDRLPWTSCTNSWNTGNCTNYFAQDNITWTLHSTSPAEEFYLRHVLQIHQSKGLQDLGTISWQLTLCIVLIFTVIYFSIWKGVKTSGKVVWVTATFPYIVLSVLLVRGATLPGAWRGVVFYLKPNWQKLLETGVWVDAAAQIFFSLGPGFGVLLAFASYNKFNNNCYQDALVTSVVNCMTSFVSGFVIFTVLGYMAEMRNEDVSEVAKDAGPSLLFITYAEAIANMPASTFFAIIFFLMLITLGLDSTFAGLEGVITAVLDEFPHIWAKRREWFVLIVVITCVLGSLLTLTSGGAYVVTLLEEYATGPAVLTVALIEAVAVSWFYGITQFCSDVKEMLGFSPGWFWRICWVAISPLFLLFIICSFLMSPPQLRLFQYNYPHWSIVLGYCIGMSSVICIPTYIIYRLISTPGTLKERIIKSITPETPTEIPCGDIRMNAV
Procedure, shortened: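 Radioligand displacement, filter scintillation readout; rat forebrain membrane prep, 1 h post-dose. Single-conc 25 uM duplicate screen, then concentration-response on actives. Loss of signal vs DMSO baseline.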

[2] = target: mouse Estrogen Receptor alpha (Era), Esr1 (gene 13982) (UniProt P19785); experiment: NVS_NR_mERa: NovaScreen (NVS) Nuclear Receptor Binding Assay for mouse Estrogen Receptor alpha (Era) (AID 2283378);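 also: hit means loss of bound radioligand signal relative to DMSO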
Sequence of mouse Estrogen Receptor alpha (Era), Esr1 (gene 13982) (P19785 whole entry, looked up): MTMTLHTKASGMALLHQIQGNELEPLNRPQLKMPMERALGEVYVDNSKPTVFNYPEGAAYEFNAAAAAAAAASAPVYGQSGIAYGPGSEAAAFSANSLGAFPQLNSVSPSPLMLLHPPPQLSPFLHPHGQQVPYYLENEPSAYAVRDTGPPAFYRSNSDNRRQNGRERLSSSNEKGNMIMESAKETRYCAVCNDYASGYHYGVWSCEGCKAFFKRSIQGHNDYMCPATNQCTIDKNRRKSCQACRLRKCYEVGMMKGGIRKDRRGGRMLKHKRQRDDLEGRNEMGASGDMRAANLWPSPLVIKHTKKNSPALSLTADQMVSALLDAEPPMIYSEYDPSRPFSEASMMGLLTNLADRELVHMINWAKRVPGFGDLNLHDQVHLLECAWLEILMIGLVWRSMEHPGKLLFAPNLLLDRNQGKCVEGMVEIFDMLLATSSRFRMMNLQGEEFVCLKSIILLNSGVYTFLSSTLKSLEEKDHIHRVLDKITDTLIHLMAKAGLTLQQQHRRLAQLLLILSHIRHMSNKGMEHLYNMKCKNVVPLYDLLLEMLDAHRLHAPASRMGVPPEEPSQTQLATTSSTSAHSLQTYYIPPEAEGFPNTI
Protocol: NVS_NR_mERa is a biochemical, single-readout assay that uses extracted gene-proteins in a cell-free assay. Measurements were taken 18 hours after chemical dosing in a 96-well plate.NVS_NR_mERa is one of one assay component(s) measured or calculated from the NVS_NR_mERa assay. It is designed to make measurements of radioligand binding, a form of binding reporter, as detected with scintillation counting signals by Filter-based radiodetection technology.Data from the assay component NVS_NR_mERa was analyzed into 1 assay endpoint. This assay endpoint, NVS_NR_mERa, was analyzed in the positive analysis fitting direction relative to DMSO as the negative control and baseline of activity. […] Furthermore, this assay endpoint can be referred to as a primary readout, because the performed assay has only produced 1 assay endpoint. […]
Binding assays used specific radioligands (tritiated, iodinated) with non-radioactive competitive displacement ligands in agonist or antagonist protocols (as indicated) and various reference compounds and inhibitors to titrate specific binding to receptors and transporters. Most enzyme assays (CYPs, kinases, phosphatases, proteases, HDACs) used recombinant protein and specific substrates (fluorescence mostly, some colorimetric and radioactive) and inhibitors, followed by a biochemical separation of substrate and product. […]

Row | Compound | AC50 [1] | AC50 [2]
1 | COc1ccc(CCN2CCC(Nc3nc4ccccc4n3Cc3ccc(F)cc3)CC2)cc1 | 2.26 µM (active) | 
2 | CCCCCCCCCCCC(=O)OCC(O)CO (configuration not stated) |  | 6.68 µM (active)
